According to PubChem BioAssay (NCATS):
Records with an inconclusive call do not appear. A call without a number means that no potency is given here. A number with no mark means an inactive call. Activity calls are given as the source filed them. The call rests on the fitted dose curve; in most records, active means well fitted curve in the direction sought with a large enough effect; inconclusive means small, poorly fitted or top-dose-only effect, or another doubt; inactive means no such curve, though single readings can be large; an effect the other way counts as inactive or inconclusive. Positions of bridges follow the written chain, without caps; N, C: chain ends. Non-standard residues stand in square brackets, D forms with d. Residues, ends and D or L forms follow the SMILES beside them. ξ: configuration not given here. *: point of attachment. Octanoyl(6-Me) = CCC(C)CCCCC(=O)*; ξThr(3R) = C[C@@H](O)C(N)C(=O)O; dDab = NCC[C@@H](N)C(=O)O; Dab = NCC[C@H](N)C(=O)O

How the values were obtained:
[1] = qHTS of pediatric cancer cell lines to identify multiple opportunities for drug repurposing: Primary screen for OHS-50 cells (AID 1347103); further: nearly all actives have a fitted effect of over 40% in size; further: potency means the concentration at half of the fitted maximal effect
In short: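 Cells (500-1,000/well) rested 5 h, then received compounds for 48 h; metabolically active cells were measured by CellTiter-Glo luminescence. Final concentrations spanned up to 46 µM (MIPE, 11-point) or 0.59 nM-46 µM (NPC, 8-point) in primary screens, 11-point in follow-ups.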

[2] = qHTS of pediatric cancer cell lines to identify multiple opportunities for drug repurposing: Primary screen for RD cells (AID 1347104); further: nearly all actives have a fitted effect of over 55% in size; further: potency means the concentration at half of the fitted maximal effect
In short: (§1)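 CRCs from 8- or 11-point titrations (lowest final 0.59 nM NPC, 0.78 nM MIPE). Cell viability: CellTiter-Glo after 48 h incubation, 15 min room-temperature development, luminescence imaging.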

[3] = qHTS of pediatric cancer cell lines to identify multiple opportunities for drug repurposing: Primary screen for MG 63 (6-TG R) cells (AID 1347105); further: nearly all actives have a fitted effect of over 50% in size; further: potency means the concentration at half of the fitted maximal effect
In short: as §1

[4] = qHTS of pediatric cancer cell lines to identify multiple opportunities for drug repurposing: Primary screen for control Hh wild type fibroblast cells (AID 1347106);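 further: series mostly up to about 46 µM; a drop in luminescence marks cytotoxicity and a rise apparent proliferation; nearly all actives have a fitted effect of over 55% in size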
In short: (§2)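 Viability after 48 h compound treatment at 37C, 500-1,000 cells/well, read as ATP luminescence with CellTiter-Glo. Primary screens used 11-point (MIPE, 0.78 nM-46 µM) or 8-point (NPC, 0.59 nM-46 µM) final concentrations; follow-up screens used 11-point dilutions.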

[5] = qHTS of pediatric cancer cell lines to identify multiple opportunities for drug repurposing: Primary screen for Rh30 cells (AID 1347107); further: series mostly up to about 46 µM; nearly all actives have a fitted effect of over 75% in size
In short: as §2

[6] = qHTS of pediatric cancer cell lines to identify multiple opportunities for drug repurposing: Primary screen for Rh41 cells (AID 1347108);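 further: series mostly up to about 46 µM; luminescence drop marks cytotoxic hits; nearly all actives have a fitted effect of over 70% in size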
In short: as §1

Structure (SMILES)	Potency [1]	Potency [2]	Potency [3]	Potency [4]	Potency [5]	Potency [6]
CC[C@H]1OC(=O)[C@H](C)[C@@H](O[C@H]2C[C@@](C)(OC)[C@@H](O)[C@H](C)O2)[C@H](C)[C@@H](O[C@@H]2O[C@H](C)C[C@H](N(C)C)[C@@H]2O)[C@](C)(OC)C[C@@H](C)C(=O)[C@H](C)[C@@H](O)[C@]1(C)O	inactive	inactive	inactive	inactive		
O=C(O)[C@H](CC(=O)N1C[C@@H]2CCCC[C@H]2C1)Cc1ccccc1	inactive	inactive	inactive	inactive	inactive	inactive
Nc1cccc2c1C(=O)N(C1CCC(=O)NC1=O)C2=O (stereo not given)	inactive	inactive	inactive	inactive	inactive	
N#Cc1cc(NC(=O)Nc2nnc(-c3ccncc3)s2)ccc1-c1cn[nH]c1	inactive	inactive	inactive	inactive	inactive	
NC(=O)c1cccc(-c2cccc(OC(=O)NC3CCCCC3)c2)c1	inactive	inactive	inactive	inactive	inactive	inactive
Cn1cc(-c2ccc3ncc(Cc4ccc5ncccc5c4)n3n2)cn1	inactive	inactive	inactive	inactive	inactive	
NC[C@H]1O[C@H](O[C@H]2[C@@H](O)[C@@H](O[C@H]3O[C@H](CO)[C@@H](O)[C@H](N)[C@@H]3O)[C@H](N)C[C@@H]2N)[C@H](N)C[C@H]1O	inactive	inactive	inactive	inactive	inactive	inactive
COc1cc(C)c(Sc2cnc(NC(=O)c3ccc(CNC(C)C(C)(C)C)cc3)s2)cc1C(=O)N1CCN(C(C)=O)CC1 (stereo not given)	4.85 µM (active)	14.8 µM (active)	14.8 µM (active)			
C=C1C[C@@]2(O)O[C@@]3(C[C@H]2C(C)C)[C@H](C)CC[C@H]13	inactive	inactive	inactive	inactive	inactive	
Nc1nc(N)c2nc(-c3cccc(O)c3)c(-c3cccc(O)c3)nc2n1	19.3 µM (active)	11.8 µM (active)				
C[C@@H]1C(=O)O[C@H]2CC34[C@H]5C[C@@H](C(C)(C)C)C36[C@H](OC(=O)[C@@H]6O)O[C@@]4(C(=O)O5)[C@]21O (stereo not given in full)	inactive	inactive	inactive	inactive	inactive	
CCC(C)CCCCC(=O)N[C@@H](CCN)C(=O)NC(C(=O)N[C@H](CCN)C(=O)N[C@@H]1CCNC(=O)C([C@@H](C)O)NC(=O)[C@@H](CCN)NC(=O)[C@@H](CCN)NC(=O)[C@@H](CC(C)C)NC(=O)[C@H](Cc2ccccc2)NC(=O)[C@H](CCN)NC1=O)[C@@H](C)O (stereo partly drawn) ({Octanoyl(6-Me)}-[Dab][ξThr(3R)][dDab][dDab][Dab]F[dL][dDab][dDab][ξThr(3R)]; lactam 4-C)	inactive	inactive	inactive	inactive	inactive	inactive
C[C@@H](NCc1cc2ccccc2[nH]1)c1cccc2ccccc12	inactive	inactive	inactive	inactive	inactive	
C[C@H](CCC(=O)O)[C@H]1CC[C@H]2[C@@H]3[C@H](O)C[C@@H]4C[C@H](O)CC[C@]4(C)[C@@H]3CC[C@]12C	inactive	inactive	inactive	inactive	inactive	inactive
Nc1nc(=O)n([C@H]2CSC(CO)O2)cc1F (stereo not given in full)	inactive	inactive	inactive	inactive	inactive	inactive
COc1ccc(Nc2nccc(NCCO)n2)cc1	inactive	inactive	inactive	inactive	inactive	inactive
O=C(Nc1cccc(Nc2ncc(Br)c(NCCc3cnc[nH]3)n2)c1)N1CCCC1	17.2 µM (active)	16.6 µM (active)	14.8 µM (active)			
N[C@H]1CN(c2c(F)cc3c(=O)c(C(=O)O)cn(C4C[C@@H]4F)c3c2Cl)CC12CC2 (stereo not given in full)	inactive	inactive	inactive	inactive	inactive	
CCCNS(=O)(=O)Nc1ncnc(OCCOc2ncc(Br)cn2)c1-c1ccc(Br)cc1	inactive	inactive	inactive	inactive	inactive	
O=c1[nH]c(=O)n([C@H]2C[C@@H](O)[C@@H](CO)O2)cc1C=CBr	inactive	inactive	inactive	inactive	inactive	
CC(=O)OCC(=O)[C@@]12N=C(C)O[C@H]1C[C@H]1[C@@H]3CCC4=CC(=O)C=C[C@]4(C)[C@@H]3[C@@H](O)C[C@@]12C	inactive	inactive	inactive	inactive	inactive	
CCN(C(=O)c1c(O)c2c(Cl)cccc2n(C)c1=O)c1ccccc1	inactive	inactive	inactive	inactive	inactive	inactive
CCNC(=O)c1cc2c(-c3cc(OCCN4CCCC4)c(Cl)cc3Cl)nc(N)nc2s1	3.85 µM (active)	1.48 µM (active)	14.8 µM (active)	inactive	inactive	
OCCNC1CCCc2c1[nH]c1ccc(-c3ccccc3)cc21 (stereo not given)	24.3 µM (active)	33.2 µM (active)	inactive	inactive		
CC(C)(O)[C@H]1CC[C@@](C)([C@H]2[C@@H](O)C[C@@]3(C)[C@@H]4C[C@H](O[C@@H]5O[C@H](CO)[C@@H](O)[C@H](O)[C@@H]5O)[C@H]5C(C)(C)[C@@H](O[C@@H]6OC[C@@H](O)[C@H](O)[C@@H]6O)CC[C@@]56C[C@@]46CC[C@]23C)O1	inactive	inactive	inactive	inactive	inactive	
Oc1cc2c(cc1O)C1c3ccc(O)c(O)c3OCC1(O)C2 (stereo not given)	inactive	inactive	inactive	inactive	inactive	inactive
